Results on eight compounds are retold here after PubChem BioAssay (EPA / NIEHS).

Experiment [1] deals with Transcription factor E2F1 (Homo sapiens) (UniProt Q01094). In words: ATG_E2F_CIS: Attagene CIS-FACTORIAL HepG2 Assay for human E2F Transcription Factor 1 (AID 2282935). Conditions: HepG2 Attagene cis-reporter, E2F reporter RNA transcripts; actives raise or lower the signal. In outline:
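First, HepG2 cells were transfected with reporter transcription units. Next, they were dosed for 24 h. Then RNA was isolated, converted to cDNA, PCR-amplified, FAM-labeled, HpaI-digested and analyzed by capillary electrophoresis.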

A short description of experiment [2]: ATG_E_Box_CIS: Attagene CIS-FACTORIAL HepG2 Assay for human Enhancer Box (E-box) (AID 2282936). Conditions: HepG2 E-box cis-reporter transcription, actives raise or lower the signal. Summed up: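 Endogenous transcription factor activity was sensed in human HepG2 liver cells through transfected cis-promoter reporter units. After 24 h of dosing, total RNA was reverse-transcribed and reporter cDNA resolved by capillary electrophoresis.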

The nature of experiment [3]: ATG_EGR_CIS: Attagene CIS-FACTORIAL HepG2 Assay for human Early Growth Response 1 (EGR1) (AID 2282938). Conditions: HepG2 Attagene CIS-FACTORIAL EGR reporter mRNA; actives raise or lower the signal. In outline: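 Fluorescent capillary-electrophoresis signal of reporter cDNA fragments serves as read-out. HepG2 cells bear transiently transfected cis-promoter reporter units and are exposed 24 h; gain- or loss-of-signal is fitted against DMSO.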

Experiment [4] is described as follows: ATG_M_19_CIS: Attagene CIS-FACTORIAL HepG2 Assay for M19 Transcription Factor (Internal Marker) (AID 2282939). Conditions: HepG2 Attagene CIS-FACTORIAL M19 internal marker reporter; actives raise or lower the signal. In outline: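 Internal marker readout, fitted in both directions against DMSO, from HepG2 cells carrying transfected cis-element reporter constructs; RT-PCR and capillary electrophoresis of reporter mRNA after 24 h exposure.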

Experiment [5] can be described thus: ATG_ERE_CIS: Attagene CIS-FACTORIAL HepG2 Assay for Estrogen Response Element (ERE) (AID 2282940). The settings on record: HepG2 ERE cis-reporter, Attagene RNA transcript; actives raise or lower the signal. Summed up:
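After 24 h compound treatment, RNA from transfected HepG2 cells was reverse-transcribed, reporter cDNA PCR-amplified, FAM-labelled, HpaI-cut and resolved by capillary electrophoresis. ERE-driven cis reporter transcripts reflect endogenous factors; gain or loss scored against DMSO.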

Experiment [6] is described as follows: ATG_Ets_CIS: Attagene CIS-FACTORIAL HepG2 Assay for human Erythroblast Transformation Specific (ETS) (AID 2282941). The settings on record: HepG2 ETS cis-reporter transcription, actives raise or lower the signal. In outline: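 Endogenous transcription factor activity read as reporter mRNA via RT-PCR and capillary electrophoresis, with gain or loss fitted bidirectionally against DMSO. Human HepG2 liver cells, transiently transfected CIS reporter constructs, 24 h exposure.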

Experiment [7] has as its target Hepatocyte nuclear factor 3-beta (Homo sapiens) (UniProt Q9Y261). In words: ATG_FoxA2_CIS: Attagene CIS-FACTORIAL HepG2 Assay for human Forkhead box A2 (FOXA2) (AID 2282942). The settings on record: HepG2 cis-reporter transcription factor activity, 24 h; actives raise or lower the signal. Summed up: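 Fluorescence signal of reporter cDNA fragments, separated by capillary electrophoresis, reflects endogenous transcription factor activity in transfected HepG2 after 24 h. Both increases and decreases fitted against DMSO.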

A short description of experiment [8]: ATG_FoxO_CIS: Attagene CIS-FACTORIAL HepG2 Assay for human Forkhead box O (FoxO) (AID 2282943). Conditions: HepG2 Attagene cis-reporter, FoxO element, mRNA; actives raise or lower the signal. Summed up:
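24 h chemical exposure, HepG2 with transient cis-MRTU transfection. RNA extraction, oligo(dT) RT, reporter-specific PCR, primer-extension labelling, HpaI digestion, CE fragment analysis; bidirectional fit, DMSO baseline.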

The nature of experiment [9]: ATG_GATA_CIS: Attagene CIS-FACTORIAL HepG2 Assay for human GATA Binding Protein (AID 2282944). Conditions: HepG2 GATA cis-element reporter, Attagene multiplex mRNA; actives raise or lower the signal. Summed up: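 Reporter transcripts from a GATA cis-regulated unit, among multiplexed reporters in transfected HepG2 cells, were measured by RT-PCR with capillary electrophoresis after 24 h dosing. Induction or loss scored relative to DMSO.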

Structures are written as SMILES. Activity calls are given as the source filed them. The calls were made as follows: active = hit-call score of the fitted dose curve at least 0.9, where 1 is the maximum; inactive = score below 0.9.

Transcription factor E2F1 (Homo sapiens), sequence (Q01094 whole entry, looked up): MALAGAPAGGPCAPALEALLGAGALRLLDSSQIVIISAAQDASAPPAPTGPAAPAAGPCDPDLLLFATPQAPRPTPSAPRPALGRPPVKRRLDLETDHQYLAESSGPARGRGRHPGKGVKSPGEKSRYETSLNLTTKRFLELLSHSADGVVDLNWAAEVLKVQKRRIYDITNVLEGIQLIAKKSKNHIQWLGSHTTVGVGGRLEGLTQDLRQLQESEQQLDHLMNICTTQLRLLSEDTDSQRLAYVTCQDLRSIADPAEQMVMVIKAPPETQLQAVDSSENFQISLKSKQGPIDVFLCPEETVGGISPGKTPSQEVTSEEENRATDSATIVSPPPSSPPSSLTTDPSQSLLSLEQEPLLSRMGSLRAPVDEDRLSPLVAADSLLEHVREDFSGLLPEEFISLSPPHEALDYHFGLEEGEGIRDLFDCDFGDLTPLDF
Hepatocyte nuclear factor 3-beta (Homo sapiens), sequence (Q9Y261 whole entry, looked up, the tested form may be a part): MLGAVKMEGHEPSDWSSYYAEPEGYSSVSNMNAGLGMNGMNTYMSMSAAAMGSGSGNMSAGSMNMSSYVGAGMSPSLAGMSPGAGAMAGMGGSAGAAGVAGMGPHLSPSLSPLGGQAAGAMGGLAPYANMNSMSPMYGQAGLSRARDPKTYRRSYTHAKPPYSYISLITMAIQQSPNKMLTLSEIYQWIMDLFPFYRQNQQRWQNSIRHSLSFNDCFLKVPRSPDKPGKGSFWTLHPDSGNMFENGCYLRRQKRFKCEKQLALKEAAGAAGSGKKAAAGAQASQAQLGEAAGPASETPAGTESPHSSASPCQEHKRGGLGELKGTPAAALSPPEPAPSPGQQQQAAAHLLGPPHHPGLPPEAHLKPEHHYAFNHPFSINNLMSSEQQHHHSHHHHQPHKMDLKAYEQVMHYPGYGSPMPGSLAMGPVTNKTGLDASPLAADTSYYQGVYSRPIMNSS

Regarding `O=S(=O)(O)c1ccc(Nc2nc(Nc3ccc(C=Cc4ccc(Nc5nc(Nc6ccc(S(=O)(=O)O)cc6)nc(N(CCO)CCO)n5)cc4S(=O)(=O)O)c(S(=O)(=O)O)c3)nc(N(CCO)CCO)n2)cc1`, the result in experiment [1], in experiment [2], in experiment [3], in [4], in experiment [5] and in [6] was inactive. Also, the compound was classed as inactive in experiment [7], in experiment [8] and in experiment [9].

As to `CC(=O)OCCc1ccccc1`, the call in [1], in [2], in [3], in [4], in experiment [5] and in [6] was inactive. The outcome in experiment [7], in experiment [8] and in experiment [9] was inactive.

The AC50 is the concentration giving half of the maximal activity seen. Turning to `O=C(OCc1ccccc1)c1ccc(O)cc1`, the result in experiment [1], in [4], in experiment [6], in [7], in experiment [8] and in experiment [9] was inactive. Besides, the concentration at half-maximal activity (AC50) in experiment [2] was 171 µM (active); in [3] it was 93.4 µM (active); in [5], 8.77 µM (active).

With `Cc1ccc(C)c(OCCCC(C)(C)C(=O)O)c1`, the call in [1], in [2], in [3], in [4], in [6] and in experiment [7] was inactive. Further, the result in experiment [8] and in experiment [9] was inactive. Further, in experiment [5], the AC50 is 75.2 µM (active).

As for `COc1cc(O)c(C(=O)c2ccccc2)cc1S(=O)(=O)O`, the call in experiment [1], in [2], in [3], in [4], in experiment [6] and in experiment [7] was inactive. For the same compound, the result in experiment [8] and in [9] was inactive. In addition, the AC50 in experiment [5] is 56 µM (active).

Take `CC(C)=CCCC(C)=CC#N`: the compound was called inactive in [1], in [2], in [4], in experiment [6], in experiment [7] and in [8]. Also, the result in [9] was inactive.

`c1ccc(-c2nc3ccccc3[nH]2)cc1`: the result in experiment [1], in experiment [2], in experiment [3], in experiment [4], in experiment [5] and in experiment [6] was inactive. Moreover, the compound was called inactive in experiment [7], in experiment [8] and in [9].

Consider `O=C(Oc1ccccc1)c1ccccc1C(=O)Oc1ccccc1`, for which the call in [1], in [2], in experiment [3], in experiment [4], in experiment [5] and in [6] was inactive. Besides, the compound was called inactive in experiment [7], in experiment [8] and in experiment [9].
